Reference: PubChem BioAssay (EPA / NIEHS)
Calls of active or inactive are those of the source. Rule for the calls: active = hit-call score of the fitted dose curve at least 0.9, where 1 is the maximum; inactive = score below 0.9.

Assay: CCTE_Shafer_MEA_acute_per_network_burst_spike_number_mean: CCTE's Neural Acute Assay for Average Number of Spikes in a Network Burst, Shafer Lab (AID 2284019)
Experimental: CCTE_Shafer_MEA_acute assay is conducted using Axion Biosystems 48 well microelectrode array (MEA) plates and Maestro recording system. Each well of the MEA plate contains a grid of 16 microelectrodes embedded in the culture surface. Electrically active cells, such as neurons, can be cultured over the electrodes, and electrical activity in these cells can be recorded extracellularly. The spontaneous firing of neurons is captured from each electrode on a microsecond timescale providing both temporally and spatially precise data. […] The CCTE_Shafer_MEA_acute assay uses primary cultures of rat cortical neurons. As these cultures mature over time, neural networks develop functional activity and form cohesive networks in which electrical activity can be highly coordinated. Baseline 40-minute recordings are made on days post-plating 13 or 15, followed by a secondary 40-minute recording after chemical exposure.CCTE_Shafer_MEA_acute_per_network_burst_spike_number_mean is a component of the CCTE_Shafer_MEA_acute assay. It measures the average number of spikes (action potential firings) in a network burst (temporally-clustered group of spikes across multiple electrodes) as the total number of spikes in a network burst divided by the number of network bursts during a recording in a microelectrode array (MEA) using Axion Biosystems Maestro 768 channel amplifier with the AxIS adaptive spike detector. The recordings before and after chemical treatment are used to calculate a percent change in the mean number of spikes in a network burst in each well.Data from the assay component CCTE_Shafer_MEA_acute_per_network_burst_spike_number_mean was analyzed into 1 assay endpoint. This assay endpoint, CCTE_Shafer_MEA_acute_per_network_burst_spike_number_mean, was analyzed in the negative analysis fitting direction relative to DMSO as the negative control and baseline of activity. Using a type of functional reporter, gain or loss-of-signal activity can be used to understand electrical activity.
Spontaneous activity in the cortical cultures was recorded using an Axion Biosystems Maestro 768 channel amplifier and Axion Integrated Studios (AxIS) v1.8 (or later) software. The amplifier recorded from all channels simultaneously (gain = 1200 x; sampling rate = 12.5 kHz/channel): raw signals were filtered with a Butterworth band-pass filter (300-5000 Hz), which filters out slower local field potentials leaving only fast potentials, i.e., "spikes", arising from extracellular currents associated with action potentials (Pine 2006; Wheeler and Nam 2011). On-line spike detection of filtered signals was conducted with the AxIS adaptive spike detector, using a threshold of 8x the root mean squared (rms) noise on each channel. Any electrodes with rms noise levels greater than 5 uV were grounded (e.g., no data were recorded). Once grounded, an electrode was grounded for the duration of the experiment. All recordings were conducted at 37 C. Wells were deemed usable if on the day of the exposure >/= 10 electrodes were active (defined as >/= 5 spikes/min). On DIV 13 or 15, a minimum of three wells from one cortical culture preparation were treated with each compound (0.03-40 uM). Prior to recording baseline activity, each mwMEA plate was placed in the Maestro at 37 C and allowed to sit for 20 min while firing rates stabilized. Baseline activity (40 min) was recorded before the addition of each compound. An additional 40 min of spontaneous activity was recorded in the presence of each compound. Changes in network parameters relative to baseline were assessed following compound treatment.

**Q.** With `O=P(OC(CCl)CCl)(OC(CCl)CCl)OC(CCl)CCl` as the compound, how does the outcome read?
**A.** Its outcome is “inactive”.

**Q.** Which outcome does the source give for `COc1ccc2sc(C(=O)Nc3nnn[nH]3)c(OC(C)C)c2c1` here?
**A.** Its outcome is “inactive”.

**Q.** Which outcome does the source give for `CC[C@H]1OC(=O)[C@H](C)[C@@H](O[C@H]2C[C@@](C)(OC)[C@@H](O)[C@H](C)O2)[C@H](C)[C@@H](O[C@@H]2O[C@H](C)C[C@H](N(C)C)[C@H]2O)[C@](C)(O)C[C@@H](C)C(=O)[C@H](C)[C@@H](O)[C@]1(C)O` here?
**A.** Its outcome is “inactive”.

**Q.** Which outcome does the source give for `CCCCCCCCCCCCc1ccccc1` here?
**A.** Its outcome is “inactive”.

**Q.** Which outcome does the source give for `CCCCC(CC)COC(=O)CCCCCCCCC(=O)OCC(CC)CCCC` (stereo not drawn) here?
**A.** Its outcome is “inactive”.

**Q.** For `CCCCCCc1ccc(O)cc1O`, which AC50 is on record?
**A.** Its AC50 is 6.93 µM (active).

**Q.** With `Cn1cnc([N+](=O)[O-])c1Sc1ncnc2nc[nH]c12` as the compound, how does the outcome read?
**A.** The outcome was “inactive”.

**Q.** For `Cn1c(=O)c2c(ncn2C)n(C)c1=O`, which outcome is on record?
**A.** Its outcome is “inactive”.

**Q.** With `O=C(O)c1cc(N=Nc2ccc(S(=O)(=O)Nc3ccccn3)cc2)ccc1O` as the compound, how does the outcome read?
**A.** Its outcome is “inactive”.

**Q.** With `On1ccccc1=S` as the compound, how does the outcome read?
**A.** Its outcome is “inactive”.

**Q.** With `CC[C@H]1CC[C@H](NCc2cc3c(cc2OC)[C@H]2C[C@H]2C(=O)N3C)[C@H](c2ccccc2)N1` as the compound, how does the outcome read?
**A.** Its outcome is “inactive”.

**Q.** With `CC(C)=CCCC(C)=CC=O` as the compound, how does the outcome read?
**A.** The outcome was “inactive”.

**Q.** For `Cc1[nH]cnc1C[C@H]1CCc2c(C)c3ccccc3n2C1=O`, which outcome is on record?
**A.** The outcome was “inactive”.

**Q.** Which outcome does the source give for `O=C(O)CCN(C1(C(=O)NO)CCCC1)S(=O)(=O)c1ccc(Oc2ccc(F)cc2)cc1` here?
**A.** The outcome was “inactive”.

**Q.** With `CCCN(C1CCN(C(=O)C2CCNCC2)CC1)[C@@H]1CCc2ccc(OC)cc2C1` as the compound, how does the outcome read?
**A.** The outcome was “inactive”.

**Q.** For `CCOC(=O)c1ccc(C2CCC(NC[C@H](O)COc3ccc(O)c(NS(C)(=O)=O)c3)CC2)cc1` (stereo partly drawn), which outcome is on record?
**A.** The outcome was “inactive”.

**Q.** With `COc1cccc(-c2ccc(/C=C\CN3CCCCCC3)cc2Cl)c1` as the compound, how does the AC50 read?
**A.** The AC50 was 3.94 µM (active).

**Q.** For `CCC(C)(C)C(=O)O[C@H]1C[C@@H](C)C=C2C=C[C@H](C)[C@H](CC[C@@H]3C[C@@H](O)CC(=O)O3)[C@H]21`, which outcome is on record?
**A.** The outcome was “inactive”.
